Measurements reported in PubChem BioAssay (NCI).
Several values for one entry are separate records, joined by “and”; a condition that tells them apart may be missing. Equal values may be shown once. Compounds without any hit were thinned out: in the full panel of roughly 83,000, 20% have a hit.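 48-hour exposure, single concentration, 96-well plates; percent growth endpoint where 0 means no net growth. Active: below 10.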 Values without a mark were called inactive. Activity calls are given as the source filed them.

test system: MDA-MB-468 breast; experiment: NCI-60 one-dose screen, 48 h (100 = growth as untreated, 0 = no growth, -100 = all killed); conditions: 10 µM unless noted

SMILES	growth
CS(=O)(=O)Nc1cc(-c2ccc3ncc(C#N)c(NCc4cccc(F)c4)c3c2)cnc1Cl	-37.9% (active)
O=C(Nc1cc(-c2ccccc2)[nH]n1)c1ccc(Cl)cc1	73%
CCCc1n(Cc2ccc3ccccc3c2)c2ccccc2[n+]1Cc1ccc2ccccc2c1	-44.7% (active)
O=c1[nH]c(=O)c2cc(Cl)cc(Cl)c2[nH]1	112%
COc1cc(C(=O)N/N=C/c2ccc(N(C)C)cc2)cc(OC)c1OC	-12.5% (active)
CCCCn1c(-c2ccc(F)cc2)nc2cc(OC)c(OC)cc2c1=O	115%
O=c1[nH]c(-c2cn(-c3ccc(Cl)cc3)nn2)nc2ccccc12	77.1%
O=C(/C=C/c1ccco1)Nc1ncc(Cc2cc(Cl)ccc2Cl)s1	14.6%
COc1cccc(-c2nc(-c3ccc(NS(=O)(=O)c4ccccc4)cc3)[nH]c2-c2ccnc(Br)c2)c1	18.3%
O=C(CCl)N1c2ccccc2Sc2c1ccc1ccccc21	26.4%
Cc1ccc(NCCNCC(C)(C)O)c2c(=O)c3ccc(Cl)cc3sc12	-28.9% (active)
CCc1nn2c(-c3ccc(Cl)cc3C)c(-c3cc(OC)c(OC)c(OC)c3)nc2s1	68.2%
CCC(O)c1ccccc1 (stereo not given)	108% and 97.6%
c1ccc2c(c1)CCCc1nnc3nc4ccccc4n3c1-2	29.9%
C[C@@H](C(=O)O)c1ccc2c3cc(Cl)ccc3n(Cc3cc(=O)oc4ccc(Cl)cc34)c2c1	113%
Cn1cc(-c2noc(-c3cn(C)c4ncc(F)cc34)n2)c2ccccc21	36.2%
CC(=O)[C@H]1CC[C@H]2[C@@H]3CC[C@@H]4CC=C(C=O)C[C@]4(C)[C@H]3CC[C@]12C	99.4%
CCOC(=O)Oc1c(OC)cc(C(=O)c2ccc(OC)c(OC(=O)CCl)c2OC)cc1OC	0.206% (active)
Cc1cc(C(=O)NN)c(C#N)c(=O)[nH]1	122%
Cc1c2cnccc2c(C)c2c1c1cc(C(=O)O)ccc1n2C	-7.86% (active)

SMILES	growth
O=C(N/N=C/c1c(Cl)cccc1Cl)c1cccc(Nc2ccnc(C(F)(F)F)c2)c1	67.6%
COC(=O)CCSC1=C(C)C(=O)c2ccccc2C1=O	-24.5% (active)
COc1ccc2sc3c(NCCCNCCO)nc4ccccc4c3c(=O)c2c1	30.9%
c1ccc(-c2nc([P+](c3ccccc3)(c3ccccc3)c3ccccc3)c(N3CCOCC3)o2)cc1	-22.5% (active)
Nc1c(C(=O)Nc2cccc3ncccc23)sc2nc3c(cc12)C(=O)CCC3	12.4%
Cc1nn(CC(=O)O)c2c1C(=O)CC(C)(C)C2	106%
CN(C)CCCNCc1ccc(-c2ccc(F)c(Cl)c2)o1	-66.3% (active)
COC(=O)c1ccc2[nH]c(O)c(C(=Nc3ccc(N(C)C(=O)CN4CCN(C)CC4)cc3)c3ccccc3)c2c1	52.3%
COc1cc2cc(Oc3ccc(NC(=O)c4ccc(Cl)c(C(F)(F)F)c4)cc3)c(C)nc2cc1OC	6.44% (active)
CN(C)CCCN=c1cc2c(=O)n(CCCN(C)C)c(=O)c3c(NCCCN(C)C)cc4c(O)n(CCCN(C)C)c(=O)c1c4c3-2	-53.2% (active)
C=CC(=O)Nc1ccc(Oc2nccc(Nc3nnc(-c4ccc(C)cc4)s3)n2)cc1	111%
N#Cc1ccc(/C=C/c2cn(-c3ccccc3)nc2-c2cccc([N+](=O)[O-])c2)cc1	64.7%
Cc1cc(=O)[nH]n1-c1cc(Cl)ccc1N	110%
COc1cc(-c2cc3cnccc3c3nc(N)c4ccncc4c23)cc(OC)c1OC	8.5% (active)
CSc1nc(NCCO)c(C#N)c(-c2cccc(N)c2)n1	116%
O=C(NCc1ccc(Cn2c(=O)sn(-c3ccccc3)c2=O)cc1)OCc1ccc2c(Br)cc(Br)c(O)c2n1	-67.5% (active)
COc1ccc2cc(C(C)C(=O)Nc3ccc(S(=O)(=O)Nc4cc(C)on4)cc3)ccc2c1 (stereo not given)	114%
CCOC(=O)CN1CCC(C(=O)OCC)CC1	114%
CN1CCN(c2ccc(Nc3nc(NCCNC(=O)c4ccc(F)cc4)c4sccc4n3)cc2)CC1	48.4%
CC(=O)c1cc(C(=O)c2ccc3c(c2)Sc2ccccc2N3)c2c(C)cc(C)cn12	14%
